Consider 39 compounds from PubChem BioAssay AID720519 (National Center for Advancing Translational Sciences (NCATS), 2013).

Inconclusive results are not listed. The source made the active and inactive calls. The call rests on the fitted dose curve; in most records, active means well fitted activation curve with a large enough effect; inconclusive means small, poorly fitted or top-dose-only effect; inactive means flat fitted curve, though single readings scatter.

What is called inhibition is the change of the read-out against control, counted positive when it falls.
Potency means the concentration at half of the fitted maximal effect.

This assay can be described thus: qHTS for Inhibitors of Cell Surface uPA Generation: Confirmatory Assay for Cherry-picked Compounds. On inhibition: 0% is about no effect. To be noted: cell surface uPA activity generation, qHTS confirmation; series mostly up to 115 µM; inhibition: at the top concentration. Summed up:
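RAW 264.7 cells at 4000/well, incubated overnight, then treated with compounds. After 24 h at 37 C, viability was read by ATPlite luminescence. An increase in signal indicates blocked uPA-dependent LF entry.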
Background: In qHTS, concentration-response curves come from the screen itself.
Take `CCn1nc(NS(=O)(=O)c2ccccc2)c2cc3cc(C)ccc3nc21`: the “inhibition” value is -3.18% (inactive).

Regarding `CC(=O)Nc1nc2ccccc2[nH]1`, the “inhibition” value was -0.707% (inactive).

On to `CC1CCCC(NC(=O)CNC(=S)N(Cc2ccccc2)Cc2cccs2)C1C` (centres undefined), for which the “inhibition” value was -2.48% (inactive). Same read-out and setting: the result for `O=C(COC(=O)/C=C/c1cccc(F)c1)Nc1ccccc1` reads -1.02% (inactive). On the same count and under the same terms, the result for `CCc1ccccc1N1C(=O)CC(Sc2nccc(C)n2)C1=O` (centres undefined) reads 0.764% (inactive); that for `O=C(CN(c1ccccc1F)S(=O)(=O)c1ccccc1)Nc1ccc2c(c1)OCCO2`, -3.45% (inactive).

With `Cc1ccc2nc(Nc3ccc(Cl)cc3)c3nncn3c2c1`, the “inhibition” value is 1.44% (inactive). On the same count and under the same terms, the result for `O=C(C[C@H]1C[C@H](C(=O)N2CCOCC2)[C@@]2(CCC3CCCC3)c3[nH]c4cc(-c5ccco5)ccc4c3CCN2C1=O)NCc1cccc(C(F)(F)F)c1` reads -1.11% (inactive). The same measure, in the same setting: the result for `COC(=O)CCSCC(=O)N1N=C(c2ccc(OC)cc2)CC1c1cccc(OC)c1OC` (centres undefined) reads -3.06% (inactive). Still for that read-out and setting: the result for `O=C(O)CNS(=O)(=O)c1ccc2c(c1)Cc1cc(S(=O)(=O)NCC(=O)O)ccc1-2` reads 1.16% (inactive). With `Cc1[nH]c(=O)[nH]c(=O)c1S(=O)(=O)N1CCCc2ccccc21`, the “inhibition” value is -1.5% (inactive).

Consider `O=C(Nc1ccnn1C1CCN(CCCC2CCCC2)CC1)c1ccccc1`, for which the “inhibition” value was -3.29% (inactive). Still for that read-out and setting: the result for `Clc1ccc(C2=NN=C3COc4ccccc4N3C2)cc1` reads -2.4% (inactive); that for `O=C(CN1CCOC1=O)N1CCCC(Nc2ccc(F)c(F)c2)C1` (centres undefined), -0.931% (inactive); that for `N#CCCN(C(=O)COC(=O)c1ccc2c(c1)NC(=O)CS2)c1ccc2c(c1)OCCO2`, -2.38% (inactive).

Take `COC(=O)c1c(NC(=O)c2c(OC)cccc2OC)sc2c1C(C(=O)OC)CC2` (centres undefined): the Potency is 29.3 µM (active). As to `COc1ccc(Cl)cc1NC(=O)CSc1nc(=O)n(CCN(C)C)c2c1CCCC2`, the “inhibition” value is -4.07% (inactive). Same read-out and setting: the result for `O=c1[nH]c2c(s1)C(c1ccc(O)cc1)C1C3CCC(C3)C1S2` (centres undefined) reads 4.53% (inactive); that for `COc1ccc(NC(=O)/C(N=Nc2cc(S(=O)(=O)Nc3ccc(OC)cc3)ccc2OC)=C(\C)O)cc1`, -1.65% (inactive); that for `CCOC(=O)C1=C(CN2CCN(C(=O)c3ccco3)CC2)NC(=O)NC1c1ccccc1` (centres undefined), -0.297% (inactive).

With `CCN(CC)S(=O)(=O)c1ccc(NC(=S)Nc2ccc(F)cc2)cc1`, the “inhibition” value was -2% (inactive).

Regarding `Cc1cccc(CNc2ccc(C(CC(N)=O)NC(=O)c3cccc(Br)c3)cc2[N+](=O)[O-])c1` (centres undefined), the “inhibition” value is -0.0467% (inactive). Turning to `O=C(CNS(=O)(=O)c1ccc(F)cc1)Nc1ccccc1`, the “inhibition” value was -1.01% (inactive).

With `COc1ccc(CN2CCN(Cc3ccc(C(F)(F)F)cc3)CC2)cc1`, the “inhibition” value is -2.64% (inactive).

As for `Cn1nc(C(C)(C)C)c([N+](=O)[O-])c1C(=O)N1CCOCC1`, the “inhibition” value was -1.01% (inactive). Still for that read-out and setting: the result for `COc1ccc(S(=O)(=O)N2CCN(Cc3ccccc3)CC2)c(C)c1` reads -3.46% (inactive); that for `CCCCNC(=O)c1cc2c(-c3ccc(Cl)cc3)nn(C)c2s1`, -0.855% (inactive); that for `CC1C2=C(CC(C)(C)CC2=O)NC2=C1C(=O)CC(C)(C)C2`, -0.241% (inactive). As for `Cc1ccc(-n2cccc2C(=O)NS(=O)(=O)c2ccc(C)cc2)cc1`, the “inhibition” value is 0.439% (inactive).

For `COc1ccccc1N=Nc1c(C)[nH]n(-c2ccccc2)c1=O`, the “inhibition” value was 7.35% (inactive).

As to `Cc1[nH]c2ccccc2c1C(=O)C(C)OC(=O)c1ccccc1NCCO` (centres undefined), the “inhibition” value is -3.62% (inactive).

As for `CCOc1ccc(NC(=S)N2CCC(c3ccc(C)cc3)C2)cc1` (centres undefined), the “inhibition” value is -2.73% (inactive).

As for `Nc1ccc(S(=O)(=O)c2ccccc2)nc1`, the “inhibition” value is -0.688% (inactive). Same read-out and setting: the result for `COc1ccccc1C(=O)Nc1cccc(C(=O)c2ccccc2)c1` reads -2.99% (inactive); that for `O=C(N/N=C/c1cccs1)c1ccco1`, -2.33% (inactive).

Regarding `Cc1[nH]c2ccccc2c1C(=O)COC(=O)c1cccc(S(=O)(=O)N2CCCCC2)c1`, the “inhibition” value is 0.068% (inactive). On the same count and under the same terms, the result for `CCOC(=O)Cc1csc(NC(=O)Nc2cccc(OC)c2)n1` reads 1.72% (inactive); that for `COc1ccc(CC(=O)OCC(=O)NNC(=O)c2ccccc2)cc1`, -3.04% (inactive); that for `COc1ccccc1NC(=O)Cn1ncc2c1-c1ccccc1OC2`, -1.12% (inactive).
